Sampled rows, rich in hits. Any-hit rate of the full collection: about 10%.
MCF10A rereplic: A quantitative high throughput screen for small molecules that induce DNA re-replication in MCF 10a normal breast cells | MCF 10A DNA re-replication, Hoechst nuclear intensity, 48 h | Potency, µM (titrated, usually from 46.1 µM), usual class: activators | 2.9% of 350,000 active; also: nearly all actives have a fitted effect of over 50% in size
KB-V1 MDR tox: qHTS assay for MDR1-selective chemotherapeutics: Primary screen using the drug-selected MDR subline cells KB-V1. KB-V1 MDR cells viability, CellTiter-Glo, 72 h. Potency, µM (doses to about 46.1 µM), most hits filed as cytotoxic. 3.4% of 400,000 active. AID 1347076, 2019; also: nearly all actives have a fitted effect of over 60% in size
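Cytotoxicity via CellTiter-Glo luminescence after 72 h compound exposure at 37 degrees C. Cells: drug-selected KB-V1 line, DMEM phenol-red free plus 10% FBS. Compounds tested at multiple concentrations; normalized data fitted to concentration-effect curves.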
RORg inh: qHTS for inhibitors of ROR gamma transcriptional activity; 5.4% of 310,000 active; Nuclear receptor ROR-gamma (Mus musculus), P51450; Potency, µM (series often up to 53.6 µM), most hits filed as inhibitors; AID 2551, 2010; Drosophila S2 Gal4-RORgamma UAS-luciferase reporter, 20 h; also: nearly all actives have a fitted effect of over 60% in size
Target sequence (P51450 whole entry, looked up, the tested form may be a part): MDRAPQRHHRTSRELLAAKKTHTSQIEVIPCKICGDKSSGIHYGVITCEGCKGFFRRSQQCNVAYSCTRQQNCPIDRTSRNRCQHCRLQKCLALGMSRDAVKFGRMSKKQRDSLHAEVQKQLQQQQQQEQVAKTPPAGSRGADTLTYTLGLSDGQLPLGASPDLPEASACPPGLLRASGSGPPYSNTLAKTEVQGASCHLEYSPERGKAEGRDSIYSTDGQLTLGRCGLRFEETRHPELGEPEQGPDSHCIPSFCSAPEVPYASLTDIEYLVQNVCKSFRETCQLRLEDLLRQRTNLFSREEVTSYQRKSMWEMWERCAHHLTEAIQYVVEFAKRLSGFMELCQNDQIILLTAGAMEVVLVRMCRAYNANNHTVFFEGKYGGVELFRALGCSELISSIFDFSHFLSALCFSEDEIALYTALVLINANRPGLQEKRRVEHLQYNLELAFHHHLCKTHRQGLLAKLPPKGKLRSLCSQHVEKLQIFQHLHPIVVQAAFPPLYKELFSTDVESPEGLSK
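A Gal4/UAS one-hybrid system in insect cells: metallothionein-promoter Gal4–ROR gamma fusion plus Photinus luciferase reporter. Copper sulfate 700 uM final, 20 hr ambient incubation, luminescent detection after 10 min with reagent.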
Gal4-VP16 FLuc: VP16 counterscreen qHTS for inhibitors of ROR gamma transcriptional activity; Potency, µM (titrated, usually from 53.6 µM), usual class: inhibitors; Drosophila S2 Gal4-VP16 UAS-luciferase, luminescence, 20 h; 3.5% of 310,000 active;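 also: Gal4-VP16 expression switched on by copper sulfate through the metallothionein promoter; nearly all actives have a fitted effect of over 50% in size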
SW480 rereplic: A quantitative high throughput screen for small molecules that induce DNA re-replication in SW480 colon adenocarcinoma cells; SW480 DNA re-replication, Hoechst DNA content imaging, 48 h; Potency, µM (series often up to 46.1 µM), most hits filed as activators; 1.8% of 340,000 active; also: nearly all actives have a fitted effect of over 55% in size
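Hoechst fluorescence of nuclei (405 nm excitation, 500-530 nm emission) measured by plate-scanning imager after 48 hr compound exposure at 37 C; re-replication scored as increased number of nuclei with elevated intensity.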
KB-3-1 tox: qHTS assay for MDR1-selective chemotherapeutics: Primary screen using the parental adenocarcinoma cell KB-3-1. KB-3-1 viability, CellTiter-Glo ATP luminescence, 72 h. Potency, µM (highest dose often 46.1 µM), hits mostly cytotoxic. 1.4% of 400,000 active. AID 1347075, 2019; also: nearly all actives have a fitted effect of over 60% in size
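Parental KB-3-1 adenocarcinoma cells in phenol-red-free DMEM with 10% FBS were pin-treated with compounds at several concentrations, incubated 72 h at 37 °C, and viability read by CellTiter-Glo luminescence; concentration-effect curves were fitted after normalization.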
Large screens that a line does not name were inactive. Calls follow the shape of the dose curve; as a rule, active = well fitted curve in the direction sought with a large enough effect; inconclusive = small, poorly fitted or top-dose-only effect, or another doubt; inactive = no such curve, though single readings can be large; an effect the other way counts as inactive or inconclusive.

Clc1ccc(-c2nc(-c3ccccn3)no2)cc1Cl	none
O=C(Nc1cccc([N+](=O)[O-])c1)c1cnccn1	KB-V1 MDR tox inconclusive
CCN(CC)CCNC(=O)CCc1c(C)nc2c(c(C)nn2-c2ccc(C)c(C)c2)c1C	SW480 rereplic 15µM, KB-3-1 tox inconclusive
C=CCn1c(-c2ccoc2)n[nH]c1=S	RORg inh 11µM, Gal4-VP16 FLuc 18µM
O=C(CSc1ccccn1)Nc1nonc1[N+](=O)[O-]	KB-V1 MDR tox 10µM, RORg inh 5.6µM, Gal4-VP16 FLuc 5µM, KB-3-1 tox inconclusive
Clc1ccc(/C=C/c2ccncc2)cc1Cl	KB-3-1 tox inconclusive (no result: MCF10A rereplic, RORg inh, Gal4-VP16 FLuc, SW480 rereplic)
Cc1nn(C)c(C)c1CN(C)S(=O)(=O)c1ccc2ccccc2c1	KB-V1 MDR tox inconclusive, RORg inh inconclusive, Gal4-VP16 FLuc 5µM
Cc1ccc(-c2nc(CSc3nc4ccccc4c(=O)n3C)cs2)cc1	MCF10A rereplic inconclusive, KB-V1 MDR tox 11.6µM, KB-3-1 tox inconclusive
CC1(C(=O)NS(=O)(=O)c2ccc(F)cc2F)CCN1C(=O)c1ccccc1CCc1ccccc1 (stereo not given)	none (no result: MCF10A rereplic, RORg inh, Gal4-VP16 FLuc, SW480 rereplic)
Clc1ccc(-c2nnc(-c3ccc(Br)cc3)c(N3CCSCC3)n2)cc1	none
Clc1ccccc1N/N=C/c1ccc2c(c1)OCO2	MCF10A rereplic inconclusive
Cc1nn(C)cc1/C=N/NC(=O)C1(O)c2ccccc2-c2ccccc21	Gal4-VP16 FLuc 3.5µM
O=C(/C=C/c1ccco1)N1CCN(S(=O)(=O)c2cccc([N+](=O)[O-])c2)CC1	KB-V1 MDR tox 23µM (no result: RORg inh, Gal4-VP16 FLuc)
Cc1[nH]n(-c2ccccc2)c(=O)c1N=Nc1ccccc1	Gal4-VP16 FLuc inconclusive
COC(=O)c1sc2nc(N3CCCCC3)c3c(c2c1N)CCCC3	MCF10A rereplic 7.1µM
O=C(O)c1cccc(CSc2nnc(COc3ccccc3)o2)c1	Gal4-VP16 FLuc inconclusive
Cc1nn(-c2ccccc2)c2sc(C(=O)Nc3ccc(Br)cc3)cc12	none (no result: MCF10A rereplic, RORg inh, Gal4-VP16 FLuc, SW480 rereplic)
COc1ccccc1C(=O)NC(=O)CSc1ccc(C)c(C)c1	none (no result: RORg inh, Gal4-VP16 FLuc)
COc1ccc([N+](=O)[O-])cc1/C=N/NC(=O)Cc1ccccc1	RORg inh 7.9µM, Gal4-VP16 FLuc inconclusive
CN(C)C(CN1C(=O)C2CC=CCC2C1=O)c1cn(C)c2ccccc12 (stereo not given)	SW480 rereplic 4.11µM
C=CCNC(=S)Nc1ccc(C)cc1[N+](=O)[O-]	RORg inh inconclusive
N#C/C(=C\c1cn(CCOc2ccccc2)c2ccccc12)C(=O)NCc1cccs1	MCF10A rereplic inconclusive, KB-V1 MDR tox inconclusive, SW480 rereplic 16µM
Cc1c(CCO)c(=O)[nH]n1C(=O)c1ccc(F)cc1	RORg inh 10µM, Gal4-VP16 FLuc 11µM
COc1ccc(C)cc1NC(=O)COCc1cc(-c2ccc(F)cc2)on1	none (no result: MCF10A rereplic, RORg inh, Gal4-VP16 FLuc, SW480 rereplic)
COc1ccc(/C=N/NC(=O)C[n+]2ccccc2)c(OC)c1	MCF10A rereplic 1.03µM, KB-V1 MDR tox inconclusive
O=C(N/N=C1/CC2CCC1C2)c1cc2ccccc2cc1O (stereo not given)	RORg inh 0.89µM, Gal4-VP16 FLuc 0.79µM, SW480 rereplic inconclusive, KB-3-1 tox inconclusive
COc1ccc(OCC(O)CNC(C)c2ccccc2)cc1 (stereo not given)	none
CCOC(=O)O[C@]1(C(=O)OCCl)CC[C@@H]2[C@H]3CCC4=CC(=O)C=C[C@]4(C)[C@@H]3[C@@H](O)C[C@@]21C	none (no result: KB-V1 MDR tox, KB-3-1 tox)
O=C(NCc1ccccc1)c1cc(C2CCCCN2C(=O)OCCF)on1 (stereo not given)	none (no result: MCF10A rereplic, RORg inh, Gal4-VP16 FLuc, SW480 rereplic)
CC1=Nc2ccc(C)cc2/C1=C/c1c(N)n2oc(C)cc2nc1=O	MCF10A rereplic 18µM, KB-V1 MDR tox inconclusive, KB-3-1 tox inconclusive
COc1ccccc1C(=O)Nc1ccc2c(c1)nc(CCNC(=O)c1ccco1)n2C	MCF10A rereplic inconclusive, KB-V1 MDR tox inconclusive, SW480 rereplic 5.17µM, KB-3-1 tox 1.64µM
